The results in this text go back to the supplement of paper PMC10849652.

The full data set covers some 7,900 targets. This sample favours those with a hit. About 0.6% of all pairs of compound and target were hits.

UniProt Q5NDL2, sequence (Q5NDL2 whole entry, looked up): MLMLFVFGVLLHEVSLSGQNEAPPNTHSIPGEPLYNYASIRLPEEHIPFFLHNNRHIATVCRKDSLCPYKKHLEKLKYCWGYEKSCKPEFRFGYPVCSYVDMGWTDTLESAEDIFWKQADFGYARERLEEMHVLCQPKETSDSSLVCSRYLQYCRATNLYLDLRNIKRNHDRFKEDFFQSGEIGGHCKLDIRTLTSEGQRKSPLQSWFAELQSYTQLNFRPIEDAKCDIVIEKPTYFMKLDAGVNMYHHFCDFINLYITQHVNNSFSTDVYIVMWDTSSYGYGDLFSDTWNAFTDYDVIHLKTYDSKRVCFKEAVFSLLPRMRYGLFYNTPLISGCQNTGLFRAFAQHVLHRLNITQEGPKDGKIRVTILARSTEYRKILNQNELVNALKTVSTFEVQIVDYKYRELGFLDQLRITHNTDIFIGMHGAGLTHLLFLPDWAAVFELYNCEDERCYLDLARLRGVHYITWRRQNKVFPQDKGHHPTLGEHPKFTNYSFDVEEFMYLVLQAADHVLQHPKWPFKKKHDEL
UniProt Q6IAN0, sequence (Q6IAN0 whole entry, looked up): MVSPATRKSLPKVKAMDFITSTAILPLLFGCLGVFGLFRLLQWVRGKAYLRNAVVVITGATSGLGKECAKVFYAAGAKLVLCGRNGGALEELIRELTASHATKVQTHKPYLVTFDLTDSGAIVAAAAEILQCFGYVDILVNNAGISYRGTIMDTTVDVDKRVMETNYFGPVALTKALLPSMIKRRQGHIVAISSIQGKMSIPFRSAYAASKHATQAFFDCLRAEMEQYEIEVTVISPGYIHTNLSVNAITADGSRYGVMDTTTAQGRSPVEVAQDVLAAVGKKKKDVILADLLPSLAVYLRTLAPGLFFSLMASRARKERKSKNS
UniProt P13498, sequence (P13498 whole entry, looked up): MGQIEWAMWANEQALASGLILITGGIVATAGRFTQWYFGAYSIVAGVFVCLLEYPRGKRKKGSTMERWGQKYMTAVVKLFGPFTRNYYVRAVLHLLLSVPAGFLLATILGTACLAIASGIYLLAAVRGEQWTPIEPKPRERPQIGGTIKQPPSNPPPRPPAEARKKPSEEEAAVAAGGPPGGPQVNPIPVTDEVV
UniProt O76075, sequence (O76075 whole entry, looked up): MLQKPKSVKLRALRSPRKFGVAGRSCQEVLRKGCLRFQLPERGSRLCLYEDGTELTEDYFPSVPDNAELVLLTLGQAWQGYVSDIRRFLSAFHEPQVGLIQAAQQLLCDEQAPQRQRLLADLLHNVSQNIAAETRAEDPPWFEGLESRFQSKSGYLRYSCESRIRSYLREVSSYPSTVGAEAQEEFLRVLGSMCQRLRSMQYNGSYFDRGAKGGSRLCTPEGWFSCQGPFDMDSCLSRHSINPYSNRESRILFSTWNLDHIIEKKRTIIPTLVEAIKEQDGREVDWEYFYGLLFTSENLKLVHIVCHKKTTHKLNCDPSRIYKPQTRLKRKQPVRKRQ
UniProt Q16531, sequence (Q16531 whole entry, looked up): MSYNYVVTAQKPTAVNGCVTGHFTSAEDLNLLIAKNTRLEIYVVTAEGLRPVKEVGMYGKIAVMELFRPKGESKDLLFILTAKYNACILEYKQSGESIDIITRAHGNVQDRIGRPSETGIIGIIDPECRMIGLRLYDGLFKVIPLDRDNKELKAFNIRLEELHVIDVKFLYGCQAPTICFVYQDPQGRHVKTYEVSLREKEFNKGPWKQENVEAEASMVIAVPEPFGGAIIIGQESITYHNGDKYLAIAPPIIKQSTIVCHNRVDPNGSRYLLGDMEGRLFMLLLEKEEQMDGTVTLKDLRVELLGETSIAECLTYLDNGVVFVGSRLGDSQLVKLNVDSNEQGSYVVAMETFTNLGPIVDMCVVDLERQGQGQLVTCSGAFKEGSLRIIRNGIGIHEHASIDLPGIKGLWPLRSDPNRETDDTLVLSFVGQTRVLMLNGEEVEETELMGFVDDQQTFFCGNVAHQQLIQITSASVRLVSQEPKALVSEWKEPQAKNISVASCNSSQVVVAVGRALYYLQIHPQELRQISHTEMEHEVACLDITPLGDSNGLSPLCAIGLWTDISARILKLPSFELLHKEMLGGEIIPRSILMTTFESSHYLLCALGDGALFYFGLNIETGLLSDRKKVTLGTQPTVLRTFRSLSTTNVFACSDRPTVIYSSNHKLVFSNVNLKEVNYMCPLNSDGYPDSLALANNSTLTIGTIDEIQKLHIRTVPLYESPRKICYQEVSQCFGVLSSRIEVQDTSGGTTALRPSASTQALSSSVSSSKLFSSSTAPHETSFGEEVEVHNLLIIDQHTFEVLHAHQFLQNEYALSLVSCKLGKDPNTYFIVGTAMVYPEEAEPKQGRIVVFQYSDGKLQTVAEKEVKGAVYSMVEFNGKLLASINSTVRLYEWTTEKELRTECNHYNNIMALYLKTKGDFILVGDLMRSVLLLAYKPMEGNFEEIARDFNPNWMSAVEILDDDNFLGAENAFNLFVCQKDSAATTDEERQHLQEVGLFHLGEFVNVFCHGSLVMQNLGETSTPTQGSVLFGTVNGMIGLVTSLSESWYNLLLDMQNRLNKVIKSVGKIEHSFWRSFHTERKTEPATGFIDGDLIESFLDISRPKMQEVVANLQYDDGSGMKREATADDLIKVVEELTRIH
UniProt Q6V1X1, sequence (Q6V1X1 whole entry, looked up): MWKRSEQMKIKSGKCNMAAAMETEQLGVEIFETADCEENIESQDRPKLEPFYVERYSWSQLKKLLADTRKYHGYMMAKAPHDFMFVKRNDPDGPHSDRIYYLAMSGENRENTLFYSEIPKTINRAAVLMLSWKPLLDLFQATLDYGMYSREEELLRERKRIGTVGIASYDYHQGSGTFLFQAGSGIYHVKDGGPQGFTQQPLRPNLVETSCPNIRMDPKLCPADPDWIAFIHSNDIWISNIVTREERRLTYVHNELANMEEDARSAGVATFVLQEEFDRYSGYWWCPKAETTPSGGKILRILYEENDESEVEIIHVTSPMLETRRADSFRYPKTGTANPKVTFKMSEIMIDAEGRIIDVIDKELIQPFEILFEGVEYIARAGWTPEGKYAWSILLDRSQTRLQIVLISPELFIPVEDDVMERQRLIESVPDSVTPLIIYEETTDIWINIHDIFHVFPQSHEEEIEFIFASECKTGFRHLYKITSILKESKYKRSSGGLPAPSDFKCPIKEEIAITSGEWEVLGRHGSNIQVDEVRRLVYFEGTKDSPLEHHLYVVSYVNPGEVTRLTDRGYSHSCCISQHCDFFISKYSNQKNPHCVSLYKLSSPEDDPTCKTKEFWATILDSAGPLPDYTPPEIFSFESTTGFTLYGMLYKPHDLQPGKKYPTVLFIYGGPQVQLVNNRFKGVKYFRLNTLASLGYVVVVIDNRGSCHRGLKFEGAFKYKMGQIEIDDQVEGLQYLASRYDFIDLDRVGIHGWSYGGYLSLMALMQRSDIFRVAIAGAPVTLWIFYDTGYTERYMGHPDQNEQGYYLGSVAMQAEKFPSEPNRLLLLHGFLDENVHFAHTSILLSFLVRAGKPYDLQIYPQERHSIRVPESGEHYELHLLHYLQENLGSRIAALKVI
UniProt Q9H2U1, sequence (Q9H2U1 whole entry, looked up): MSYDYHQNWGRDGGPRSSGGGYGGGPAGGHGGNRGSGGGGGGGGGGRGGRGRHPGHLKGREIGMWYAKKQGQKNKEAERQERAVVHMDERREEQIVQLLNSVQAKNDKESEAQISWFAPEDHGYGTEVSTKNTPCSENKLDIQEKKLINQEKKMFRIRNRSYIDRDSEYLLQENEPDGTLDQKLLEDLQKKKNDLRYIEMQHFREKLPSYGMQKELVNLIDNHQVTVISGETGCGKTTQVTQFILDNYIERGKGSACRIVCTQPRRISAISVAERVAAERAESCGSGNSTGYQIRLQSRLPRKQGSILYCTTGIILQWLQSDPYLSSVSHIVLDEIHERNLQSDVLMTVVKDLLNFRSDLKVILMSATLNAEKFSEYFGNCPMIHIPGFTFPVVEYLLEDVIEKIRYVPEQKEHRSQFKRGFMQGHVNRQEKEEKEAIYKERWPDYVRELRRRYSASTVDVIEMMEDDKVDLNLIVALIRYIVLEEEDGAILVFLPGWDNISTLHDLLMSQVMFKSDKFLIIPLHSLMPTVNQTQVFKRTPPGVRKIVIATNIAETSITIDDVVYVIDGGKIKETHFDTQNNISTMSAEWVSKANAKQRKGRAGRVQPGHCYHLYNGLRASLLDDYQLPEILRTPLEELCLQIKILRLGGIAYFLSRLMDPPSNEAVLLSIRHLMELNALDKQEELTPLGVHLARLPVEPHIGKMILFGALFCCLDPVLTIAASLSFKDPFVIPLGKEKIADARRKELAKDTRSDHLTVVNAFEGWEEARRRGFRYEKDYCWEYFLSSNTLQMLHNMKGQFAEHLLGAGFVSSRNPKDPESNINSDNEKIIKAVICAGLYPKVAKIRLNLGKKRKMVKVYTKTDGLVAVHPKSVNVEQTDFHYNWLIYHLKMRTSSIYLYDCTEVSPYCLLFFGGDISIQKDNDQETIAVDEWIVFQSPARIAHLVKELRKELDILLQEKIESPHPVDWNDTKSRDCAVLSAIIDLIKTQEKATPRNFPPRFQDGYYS
UniProt Q9NXW2, sequence (Q9NXW2 whole entry, looked up): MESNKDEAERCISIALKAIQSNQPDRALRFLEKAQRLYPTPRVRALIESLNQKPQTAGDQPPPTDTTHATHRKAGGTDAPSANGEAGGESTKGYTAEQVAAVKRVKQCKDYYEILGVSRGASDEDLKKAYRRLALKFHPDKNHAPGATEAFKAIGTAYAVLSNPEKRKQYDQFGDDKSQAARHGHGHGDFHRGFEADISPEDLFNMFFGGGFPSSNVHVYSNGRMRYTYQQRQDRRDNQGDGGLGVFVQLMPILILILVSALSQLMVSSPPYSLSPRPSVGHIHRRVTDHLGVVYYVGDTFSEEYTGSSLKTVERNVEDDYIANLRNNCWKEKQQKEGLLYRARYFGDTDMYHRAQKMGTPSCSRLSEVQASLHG
UniProt Q9H773, sequence (Q9H773 whole entry, looked up): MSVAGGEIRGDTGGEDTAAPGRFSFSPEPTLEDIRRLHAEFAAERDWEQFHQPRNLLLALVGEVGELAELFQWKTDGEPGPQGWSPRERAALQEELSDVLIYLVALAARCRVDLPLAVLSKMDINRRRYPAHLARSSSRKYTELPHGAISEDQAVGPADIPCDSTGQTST

Compound in one assay: CON(C)C(=O)N1N=C(c2cc(F)ccc2F)S[C@@]1(CCCN)c1ccccc1 [filanesib]
In words: log2 fold change, soluble protein after heating vs DMSO (PISA); higher = thermal stabilisation; K562 cells, 10 uM, 30 min; active = over 0.2 and 3.5 SD of the protein, either way, in both replicates (recomputed). The essentials: (§1)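 Soluble protein was quantified by TMTpro 16plex LC-MS/MS after channel sums were equalised. It was obtained as the supernatant after 21,000xg for 90 min from pooled aliquots of K562 cells (2×10^6 cells/mL, 10 μM compound, 30 min) heated for 3 min across 48°C-58°C and extracted in PBS with 0.5% NP-40 at 4°C. Thermal stability values are relative to control samples and come from duplicates. They are given as log2 fold changes.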
For the target DNAJB12 (UniProt Q9NXW2), the log2 fold change is -0.024 (inactive).
Same read-out and setting: as for DHFR (UniProt P00374), the figure is 0.089 (inactive); as for DFFB (UniProt O76075), -0.141 (inactive); as for EXOC5 (UniProt O00471), -0.051 (inactive).
DCTPP1 (UniProt Q9H773): the log2 fold change was -0.02 (inactive).
For DHX40 (UniProt Q8IX18), the log2 fold change is 0.022 (inactive).
For the target EOGT (UniProt Q5NDL2), the log2 fold change was 0.053 (inactive).
Turning to DHCR7 (UniProt Q9UBM7), the log2 fold change was -0.025 (inactive).
Take CUTA isoform 2 (UniProt O60888): the log2 fold change is 0.108 (inactive).
Take ERLIN1 (UniProt O75477): the log2 fold change is 0.031 (inactive).
With EXOC1 (UniProt Q9NV70), the log2 fold change was 0.01 (inactive).
For the target CUX1 isoform 2 (UniProt Q13948), the log2 fold change is 0.077 (inactive).
For DNM2 (UniProt P50570), the log2 fold change is -0.107 (inactive).
For the target DHRS7B (UniProt Q6IAN0), the log2 fold change is 0.03 (inactive).
For DIP2A (UniProt Q14689), the log2 fold change was 0.028 (inactive).
For FAM114A2 (UniProt Q9NRY5), the log2 fold change is -0.131 (inactive).
Take FAF2 (UniProt Q96CS3): the log2 fold change was -0.022 (inactive).
Same read-out and setting: as for ECH1 (UniProt Q13011), the figure is -0.215 (inactive).
Same read-out and setting: then DDOST (UniProt P39656), with -0.009 (inactive); and DCAF6 isoform 3 (UniProt Q58WW2), with -0.017 (inactive); and DHCR24 (UniProt Q15392), with -0.074 (inactive).
Still for that read-out and setting: as for DNAH11 (UniProt Q96DT5), the figure is 0.047 (inactive).
Turning to DCAF13 (UniProt Q9NV06), the log2 fold change was 0.333 (inactive).
On the same count and under the same terms, then CYBA (UniProt P13498), with -0.189 (inactive); and FADS1, A0A0A0MR51, with -0.112 (inactive); and DPP8 (UniProt Q6V1X1), with 0.048 (inactive).
With DDB1 (UniProt Q16531), the log2 fold change is -0.015 (inactive).
Still for that read-out and setting: as for CUX1 isoform 3 (UniProt P39880), the figure is 0.001 (inactive); as for EHBP1L1 (UniProt Q8N3D4), 0.147 (inactive); as for EXOC7 (UniProt Q9UPT5), 0.032 (inactive).
On the same count and under the same terms, as for DHX36 (UniProt Q9H2U1), the figure is 0.119 (inactive); as for DBR1 (UniProt Q9UK59), 0.036 (inactive).
Still for that read-out and setting: then ERLIN2 (UniProt O94905), with 0.039 (inactive).
Turning to DAG1 (UniProt Q14118), the log2 fold change was 0.054 (inactive).
Turning to EFL1 (UniProt Q7Z2Z2), the log2 fold change is -0.069 (inactive).
Same read-out and setting: as for DHRS3 (UniProt O75911), the figure is -0.009 (inactive); as for FAM160B1 (UniProt Q5W0V3), -0.145 (inactive).
On to EHD2 (UniProt Q9NZN4), for which the log2 fold change is -0.013 (inactive).
With DTWD1 (UniProt Q8N5C7), the log2 fold change is -0.081 (inactive).
Still for that read-out and setting: then FAM177A1 isoform 2 (UniProt Q8N128), with -0.145 (inactive).

Compound in another assay: CO[C@H]1C[C@@H]2CC[C@@H](C)[C@@](O)(O2)C(=O)C(=O)N2CCCC[C@H]2C(=O)O[C@H]([C@H](C)C[C@@H]2CC[C@H](n3cnnn3)[C@H](OC)C2)CC(=O)[C@H](C)/C=C(\C)[C@@H](O)[C@@H](OC)C(=O)[C@H](C)C[C@H](C)/C=C/C=C/C=C/1C [zotarolimus]
The description is as above. An outline of the steps:
as §1
Regarding DNAJB12 (UniProt Q9NXW2), the log2 fold change was -0.06 (inactive).
In the case of DHFR (UniProt P00374), the log2 fold change was 0.065 (inactive).
As for DFFB (UniProt O76075), the log2 fold change was -0.093 (inactive).
Same read-out and setting: as for EXOC5 (UniProt O00471), the figure is 0.089 (inactive); as for DCTPP1 (UniProt Q9H773), 0.083 (inactive); as for DHX40 (UniProt Q8IX18), 0.008 (inactive).
Regarding EOGT (UniProt Q5NDL2), the log2 fold change was 0.013 (inactive).
On the same count and under the same terms, as for DHCR7 (UniProt Q9UBM7), the figure is -0.088 (inactive); as for CUTA isoform 2 (UniProt O60888), -0.159 (inactive); as for ERLIN1 (UniProt O75477), 0.037 (inactive).
With EXOC1 (UniProt Q9NV70), the log2 fold change is 0.038 (inactive).
With CUX1 isoform 2 (UniProt Q13948), the log2 fold change is -0.007 (inactive).
On the same count and under the same terms, as for DNM2 (UniProt P50570), the figure is 0.016 (inactive); as for DHRS7B (UniProt Q6IAN0), -0.058 (inactive).
On to DIP2A (UniProt Q14689), for which the log2 fold change was -0.018 (inactive).
With FAM114A2 (UniProt Q9NRY5), the log2 fold change was -0.01 (inactive).
In the case of FAF2 (UniProt Q96CS3), the log2 fold change was 0.035 (inactive).
With ECH1 (UniProt Q13011), the log2 fold change is -0.05 (inactive).
Turning to DDOST (UniProt P39656), the log2 fold change was 0.036 (inactive).
As to DCAF6 isoform 3 (UniProt Q58WW2), the log2 fold change was -0.045 (inactive).
With DHCR24 (UniProt Q15392), the log2 fold change is 0.013 (inactive).
In the case of DNAH11 (UniProt Q96DT5), the log2 fold change was 0.04 (inactive).
Turning to DCAF13 (UniProt Q9NV06), the log2 fold change was -0.01 (inactive).
Still for that read-out and setting: as for CYBA (UniProt P13498), the figure is -0.067 (inactive).
FADS1, A0A0A0MR51: the log2 fold change is -0.004 (inactive).
As to DPP8 (UniProt Q6V1X1), the log2 fold change is 0.028 (inactive).
Turning to DDB1 (UniProt Q16531), the log2 fold change was -0.017 (inactive).
Regarding CUX1 isoform 3 (UniProt P39880), the log2 fold change was -0.002 (inactive).
Consider EHBP1L1 (UniProt Q8N3D4), for which the log2 fold change is 0.065 (inactive).
With EXOC7 (UniProt Q9UPT5), the log2 fold change is 0.01 (inactive).
For the target DHX36 (UniProt Q9H2U1), the log2 fold change was 0.024 (inactive).
With DBR1 (UniProt Q9UK59), the log2 fold change is -0.003 (inactive).
For ERLIN2 (UniProt O94905), the log2 fold change is 0.034 (inactive).
DAG1 (UniProt Q14118): the log2 fold change was -0.045 (inactive).
EFL1 (UniProt Q7Z2Z2): the log2 fold change is 0.022 (inactive).
Still for that read-out and setting: as for DHRS3 (UniProt O75911), the figure is -0.056 (inactive).
Regarding FAM160B1 (UniProt Q5W0V3), the log2 fold change was 0.004 (inactive).
Still for that read-out and setting: then EHD2 (UniProt Q9NZN4), with 0.007 (inactive).
For the target DTWD1 (UniProt Q8N5C7), the log2 fold change is 0.031 (inactive).
Take FAM177A1 isoform 2 (UniProt Q8N128): the log2 fold change was -0.041 (inactive).
